Assay outcomes (PubChem)
Sampled rows, rich in hits. Any-hit rate of the full collection: about 1.4%.
MEX-5 binding – C. elegans MEX-5 TCR-2 RNA binding activity; Q9XUB2; MEX-5/FITC-TCR2 RNA binding, fluorescence polarization; active compounds read low; activity score (negative = inhibition of binding), % at 10 µM; 300,000 compounds, 0.38% hits;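 active = inhibition past about -25% in most replicates, and total fluorescence under double the plate's negative control median, limit read from the data; inconclusive = replicates evenly split on the limit, or fluorescence at least double controls; inactive = too little inhibition in most replicates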;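 note: 0% = DMSO and -100% = 5 µM competing unlabeled TCR2 RNA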
E coli Lon inh – inhibits E. coli Lon protease; purified E. coli Lon protease, fluorescence polarization; inhibition, % at 7.94 µM; 360,000 compounds, 0.42% hits; AID 602123; in the data active = inhibition above about 13%, passing the limit was not always enough;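 note: 0% = enzyme with probe and DMSO and 100% = no enzyme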
MCL1 BIM primary – MCL1-BIM-BH3 interaction inhibition (human). Q07820. GST-MCL1 / FITC-Bim-BH3 fluorescence polarization. inhibition, % at 10.9 µM. 320,000 compounds, 0.68% hits. AID 2057;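 active = inhibition above the mean inhibition of all tested compounds plus 3 SD, set per campaign, cut at about 40% in these data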;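 note: 0% = DMSO wells and 100% = unlabeled Bim-BH3 peptide control; higher means more loss of mP so more displacement of Bim peptide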
EBV gp42 inh – EBV gp42 inhibition | Q1HVG2 | Fluorescence polarization binding assay, mP read-out | inhibition, % (tested at 21.74 µM) | 220,000 compounds, 0.42% hits; in the data active = inhibition above about 50%
Target sequence (Q1HVG2 whole entry, looked up): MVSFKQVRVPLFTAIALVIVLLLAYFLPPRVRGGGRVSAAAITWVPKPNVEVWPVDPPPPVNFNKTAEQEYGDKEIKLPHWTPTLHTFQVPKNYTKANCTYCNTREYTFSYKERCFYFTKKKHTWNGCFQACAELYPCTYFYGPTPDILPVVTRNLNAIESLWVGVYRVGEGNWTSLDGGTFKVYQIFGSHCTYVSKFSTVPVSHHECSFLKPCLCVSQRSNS
Bcl-xL primary – Bcl-xL (human) inhibition; inhibition, % at 10.9 µM; AID 2129; Q07817; 320,000 compounds, 0.7% hits; GST-Bcl-xL / FITC-Bim BH3 peptide fluorescence polarization;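 active = inhibition above the mean of all tested compounds plus 3 SD, cutoff set per campaign, cut at about 30% in these data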;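 note: 0% = DMSO wells and 100% = unlabeled Bim-BH3 peptide competitor; inhibitors lower millipolarization by displacing the labeled peptide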
Target sequence (Q07817 whole entry, looked up): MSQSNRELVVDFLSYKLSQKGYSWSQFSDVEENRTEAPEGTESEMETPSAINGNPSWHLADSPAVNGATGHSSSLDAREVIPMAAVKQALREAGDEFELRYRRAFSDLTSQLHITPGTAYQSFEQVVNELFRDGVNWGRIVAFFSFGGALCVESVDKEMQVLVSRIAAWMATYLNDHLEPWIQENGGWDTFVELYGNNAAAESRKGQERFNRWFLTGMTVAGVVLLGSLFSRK
GLD-1 TGE inh – GLD-1-TGE RNA interaction inhibition (C. elegans); Q17339; purified GLD-1 + fluorescein TGE RNA, fluorescence polarization; inhibition, % at 5.96 µM; 320,000 compounds, 0.44% hits; AID 2280;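 active = percent inhibition above a per-plate cutoff, the plate mean of test compounds plus 3 SD, cut at about 30% in these data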;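 note: 0% = DMSO wells with GLD-1 and probe and 100% = wells lacking GLD-1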
E coli Lon conf – E. coli Lon inhibition confirmation; shares compounds with E coli Lon inh; purified E. coli Lon, fluorescence polarization; inhibition, % at 7.94 µM; 1,400 compounds, 31% hits; AID 602230; in the data active = inhibition above about 16%;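 note: 0% = enzyme with probe and DMSO and 100% = no enzyme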
* marks the source's active call; other numbers are inactive results; ? = inconclusive; . = no result given; + = active, no number.

SMILES | MEX-5 binding | E coli Lon inh | MCL1 BIM primary | EBV gp42 inh | Bcl-xL primary | GLD-1 TGE inh | E coli Lon conf
O=C(COC(=O)c1cc2ccccc2cc1O)NC1CCCCC1 | . | 26* | . | . | . | 5 | -25
CCS(=O)(=O)c1ccc2oc(Nc3cccc(OC)c3)nc2c1 | 2 | 0 | 15 | 5 | 12 | -4 | .
Cc1ccc(C(C)C)c(OCC(=O)NN=C2CCCC(=O)C2)c1 | . | 43* | . | . | . | 5 | -29
CCCNC(=O)c1ccc2c(=O)c(O)c(-c3ccc(C)cc3)[nH]c2c1 | -3 | 160* | 7 | -17 | 2 | 9 | 141*
COc1ccc(C2C(C(=O)O)c3ccccc3C(=O)N2C)cc1Br (stereo not given) | 1 | 19* | 5 | -1 | 8 | 6 | -458
CCOc1ccc(NC(=O)COC(=O)c2cc(C)oc2C)cc1 | . | -11 | . | . | . | 0 | .
O=C(CN1C(=O)NC2(CCCCC2)C1=O)Nc1ccc2[nH]c(=O)[nH]c2c1 | . | 40* | 6 | . | 9 | 0 | -8
CCCCOC(=O)Nc1ccc(S(=O)(=O)Nc2ncccn2)cc1 | 2 | 21* | -17 | 0 | -13 | -8 | 30*
CN(CC(=O)N1CCc2ccccc2C1)c1ccccc1 | -1 | -8 | 2 | . | 3 | 5 | .
CCc1ccc(NC(=O)CSc2nnc(CNC(=O)c3ccco3)o2)cc1 | 3 | -4 | 0 | . | -1 | 2 | .
Cc1ccc(/C=C2/SC(=O)NC2=S)o1 | . | 89* | . | 41 | . | . | 107*
COc1cc(/C=C/CN2CCC(C(=O)NC(c3ccc(F)cc3)c3ccc4ccccc4n3)CC2)ccc1OC(C)=O (stereo not given) | . | 26* | . | . | . | . | 1
Cc1ccc(N(CC(=O)NC2CCCC2)C(=O)CNC(=O)c2cccs2)cc1C | 0 | 19* | -1 | . | 0 | -8 | -16
O=c1c2c(ncn2C2CCCC2)n(Cc2ccccc2)c(=O)n1CCOc1ccccc1 | 1 | -10 | 4 | -17 | -1 | 1 | .
Cc1ccc(S(=O)(=O)N[C@@H](Cc2ccccc2)C(=O)N2CCC[C@@H]2C(=O)O)cc1 | 0 | 17* | 7 | . | 6 | -3 | 6
CN1CCN(C(c2ccc(F)cc2)c2ccc3cccnc3c2O)CC1 (stereo not given) | . | 26* | . | . | . | . | -3
O=C(NCc1ccccc1C(F)(F)F)c1cccc2c1C(=O)c1ccc(N3CCCCC3)cc1S2(=O)=O | . | -21 | . | . | . | -16 | .
Cn1c(CC(=O)Nc2ccccc2F)nnc1SCC(=O)NC1CCCCC1 | 2 | -6 | 3 | . | 2 | -8 | .
CC(=O)OCC(=O)Nc1ccc(C(C)=O)cc1 | -2 | 28* | -9 | -109 | -7 | -1 | -9
COc1ccccc1C1C=C(c2ccc(Cl)cc2)Nc2nc(N3C(=O)CCC3=O)nn21 (stereo not given) | . | 9 | 19 | -8 | 15 | 12 | .
O=C(Nc1ccccc1C(=O)NC(Cc1ccccc1)C(=O)NC1CCCCC1)c1ccccc1 (stereo not given) | 0 | -2 | 4 | -1 | 2 | 6 | .
Cc1cc2cc(CN3C(=O)c4ccccc4C3=O)ccc2n1C | 0 | 25* | 14 | -7 | 10 | 17 | 14
O=C(C1CCN(S(=O)(=O)c2ccccc2)CC1)N1CCN(Cc2ccccc2)CC1 | 0 | 4 | . | . | . | . | .
CC1CC(C)CN(C(=O)Cn2nnc(-c3ccccc3)n2)C1 (stereo not given) | 0 | 4 | 7 | . | 9 | 2 | .
Cc1cccc(Nc2nc(N)nc(CN3CCN(Cc4ccc5c(c4)OCO5)CC3)n2)c1 | -1 | 19* | 11 | 6 | 5 | 4 | -1
CC(=O)C1=NN(c2ccc(Cl)cc2)C(c2ccc3c(c2)OCO3)N(C(C)=O)N1C (stereo not given) | -1 | 8 | 3 | -8 | 2 | -4 | .
Cc1cc2ccccc2n1CCNC(=O)C1CCCC1 | . | 11 | 24 | -6 | 27 | 17 | .
N#C/C(=C/c1ccc(-c2cc(C(=O)O)cc(C(=O)O)c2)o1)c1nc2ccccc2s1 | 16 | . | -33 | -115 | -18 | -50 | .
CCCCC(=O)NC(=S)NNS(=O)(=O)c1ccccc1 | 1 | 20* | 14 | -12 | 12 | 0 | -97
Cc1ccc(N(CC(=O)N2CCCC2)S(C)(=O)=O)c(C)c1 | 6 | 36* | 5 | . | 0 | 4 | 7
